A1 inh: inhibitors of the anti-apoptotic protein A1, read as caspase activation. hit rate 0.066% among 330,000. AID 2462. caspase activation, % (test concentration not listed). MEF A1-2A-BIM cells, Caspase-Glo 3/7 luminescence, 3 h; percent of clofoctol response, vehicle zero;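 active = over half of replicate activation scores above 10%, or exactly half above 10 with the replicate mean above 10; inconclusive = replicate mean below 10 yet half the replicates above 10; inactive = over half of replicates below 10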
HTR5A ag: activates human HTR5A in OPRM1-OPRD1 agonist counter-screen; P47898; HTR5A agonist assay, luminescence, cell-based; activation, % at 9.3 µM; hit rate 0.61% among 340,000; AID 504692; in the data active = activation mostly above about 9.5%, no sharp cut-off; inactive = mostly below about 7.6%
HTR5A inv ctr: counter-screen for OPRM1-OPRD1 inverse agonists: human HTR5A inverse agonism | P47898 | HTR5A cell line, luminescence | inhibition, % at 9.3 µM | hit rate 0.083% among 340,000 | AID 504634; in the data active = inhibition mostly above about 23%, no sharp cut-off; inactive = mostly below about 18%
OPRM1-OPRD1 ag: agonists of human mu-delta opioid receptor heterodimerization; P35372+P41143; cells, OPRM1-OPRD1 heterodimerization, luminescence; activation, % at 9.3 µM; hit rate 0.3% among 340,000; in the data active = activation above about 18%
Target sequence (P35372 whole entry, looked up): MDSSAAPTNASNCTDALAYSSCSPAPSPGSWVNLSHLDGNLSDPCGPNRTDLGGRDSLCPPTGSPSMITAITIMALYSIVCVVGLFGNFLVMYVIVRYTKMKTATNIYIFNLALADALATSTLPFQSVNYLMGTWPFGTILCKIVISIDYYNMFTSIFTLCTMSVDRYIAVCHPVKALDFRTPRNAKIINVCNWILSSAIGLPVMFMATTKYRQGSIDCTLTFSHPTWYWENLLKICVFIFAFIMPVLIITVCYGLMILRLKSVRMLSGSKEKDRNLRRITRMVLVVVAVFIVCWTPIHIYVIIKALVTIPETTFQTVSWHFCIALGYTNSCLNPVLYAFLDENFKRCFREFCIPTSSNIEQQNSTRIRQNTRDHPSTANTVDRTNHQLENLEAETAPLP
Target sequence (P41143 whole entry, looked up): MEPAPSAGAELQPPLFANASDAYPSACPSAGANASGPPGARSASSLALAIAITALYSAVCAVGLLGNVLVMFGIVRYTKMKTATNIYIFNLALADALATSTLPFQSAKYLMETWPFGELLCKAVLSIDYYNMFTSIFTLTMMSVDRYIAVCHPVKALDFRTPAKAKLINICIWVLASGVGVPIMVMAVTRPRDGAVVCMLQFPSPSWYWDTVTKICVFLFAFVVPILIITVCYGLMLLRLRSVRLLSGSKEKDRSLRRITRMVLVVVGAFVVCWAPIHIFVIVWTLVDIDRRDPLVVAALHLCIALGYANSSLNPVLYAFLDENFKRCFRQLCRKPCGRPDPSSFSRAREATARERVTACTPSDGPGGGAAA
OPRM1-OPRD1 inv: mu-delta opioid heterodimer inverse agonism; P35372+P41143; cell-based MOR-DOR heterodimer luminescence; inhibition, % at 9.3 µM; hit rate 0.21% among 340,000; AID 504357; in the data active = inhibition above about 22%, passing the limit was not always enough
Large screens that a line does not name were inactive. The list is not random: actives were taken first. Their share in the collection is about 1.1%.

Cc1cc(C)c(-c2c(O)c3c(n(C)c2=O)CC(C)(C)CC3=O)c(C)c1	none
Cc1cc(C)c2c(c1)CC(C)(C)CC2=O	HTR5A ag 9.2 (no result: A1 inh)
CCOC(=O)c1cc(CNC(=O)c2c(C)oc3c2CCCC3)c(C)o1	HTR5A ag 11.2
CC(C)N(CC(N)=O)C(=O)c1sc2cc(F)ccc2c1Cl	HTR5A ag 13.2
O=C(NCC(c1ccc(F)cc1)N1CCOCC1)c1ccccc1F (centres undefined)	HTR5A ag 12
O=C1C2C3CCC(C3)C2C(=O)N1c1ccc(OS(=O)(=O)c2ccccc2)cc1 (centres undefined)	HTR5A ag 12.7
O=C(OCC(=O)N1CCc2ccccc21)c1n[nH]c(=O)c2ccccc12	HTR5A ag 12.6
N/C(=N\OC(=O)c1ccc(Cl)c(Cl)c1)c1ccccn1	HTR5A ag 13.5
CC(C)c1ccccc1NC(=O)CNCCc1ccc(C(F)(F)F)cc1	none
O=C(Nc1ccc(Cl)cc1Cl)c1cccc(N2C(=O)C=CC2=O)c1	A1 inh 14
CC1CCc2c(sc3nc(CSc4nnnn4C)[nH]c(=O)c23)C1 (centres undefined)	none
CCOC(=O)C1=C(C)N(C)C(=S)NC1c1cccc(Cl)c1Cl (centres undefined)	HTR5A ag 10
OC(CNCC1COc2ccccc2O1)COc1ccc(Cl)cc1 (centres undefined)	HTR5A ag 9.6
CC(C)=CC(=O)N1CC[C@@H](N2CCN(c3ccccc3F)CC2)[C@H](O)C1	none
CCCCOC(=O)C1=C(N)N2C(=O)C(C)SC2=C(C(=O)OCC)C1c1ccc(O)c(OC)c1 (centres undefined)	none
O=C(N/N=C/c1ccccn1)c1ccc(NC(=O)c2ccc(F)cc2)cc1	HTR5A ag 13.7
CCc1ccc(S(=O)(=O)/N=C2/C=C(Sc3ncn[nH]3)C(=O)c3ccccc32)cc1	OPRM1-OPRD1 ag 30
CCn1cc(Cl)c(C(=O)N2N=C(c3ccc4ccccc4c3)CC2c2ccccc2O)n1 (centres undefined)	HTR5A ag 11.8
O=C(Nc1ccc(Cl)c(-c2nc3ccccc3[nH]2)c1)c1ccc2c(c1)OCO2	none
CC(C)(C)c1cc(C(=O)NNC(=O)Nc2ccccc2)n(Cc2ccccc2)n1	none
COc1cc(C2CC(c3cccs3)=NN2C(=O)CCl)ccc1OC(F)F (centres undefined)	A1 inh inconclusive, HTR5A ag 59.3, OPRM1-OPRD1 ag 74.3
CC(C)CC(=O)O/N=C1\C(=O)N(Cc2ccc(Cl)cc2)c2ccc([N+](=O)[O-])cc21	none (no result: HTR5A ag, HTR5A inv ctr, OPRM1-OPRD1 ag, OPRM1-OPRD1 inv)
O=C(CSc1cccc[n+]1[O-])NC1CCCCC1	A1 inh 8.3
CCCCN(C)Cc1c(C)[nH]c2ccc(OCC)cc2c1=O	none
CCN(c1ccccc1)S(=O)(=O)c1ccc(C(=O)N(CCCN(C)C)c2nc3cc4c(cc3s2)OCO4)cc1	OPRM1-OPRD1 ag 32
COc1ccc(-c2cc(N)n(S(=O)(=O)c3c(F)c(F)c(F)c(F)c3F)n2)cc1OC	none
O=C(/C=C/c1cccnc1)c1ccc(F)c(F)c1	none
O=C1c2ccccc2C(=O)N1CC1c2ccccc2CCN1C(=O)CN1CCOCC1 (centres undefined)	HTR5A ag 10.6
Cc1ccc(CS(=O)Cc2ccc(C(=O)NCc3ccc(OC(C)C)cc3)o2)cc1 (centres undefined)	none
O=C(CSc1ccc2c(c1)OCCO2)Nc1ccc(Br)cn1	HTR5A ag 11
COc1ccc(NC(=O)CN(C)CC(=O)Nc2ccc3c(c2)CCC3)cc1	none
C=CCN(CC=C)Cc1c(O)ccc2c1oc(=O)c1ccccc12	OPRM1-OPRD1 inv 44.8
COC(=O)[C@H](Cc1ccccc1)NC(=O)O[C@@H]1C(=O)c2cc(OC)ccc2O[C@H]1c1ccc(OC)c(Br)c1	none (no result: HTR5A ag, HTR5A inv ctr, OPRM1-OPRD1 ag, OPRM1-OPRD1 inv)
CC(C)N(C(=O)C(F)(F)F)C(C(=O)NC1CCCCC1)c1ccncc1 (centres undefined)	none
CCC1Nc2ncnc(N3CCN(c4ccccc4)CC3)c2N(Cc2ccccc2)C1=O (centres undefined)	HTR5A inv ctr 49.0, OPRM1-OPRD1 inv 59.9
Cc1ccc(NC2=CC(=O)C(=O)c3ccccc32)cc1	none
CCCN1CCN(CCCNC(=O)CN2C(=O)c3cccnc3Oc3ccc(C)cc32)CC1	none
O=C(Nc1ccc(-c2nc3ccccc3[nH]2)cc1)c1ccc2c(c1)OCO2	HTR5A ag 12.7
CC(C)(C)[C@H]1C=C(C(=O)NC2CC2)O[C@@H](OCCCCO)C1	none
CCOC(=O)c1ccc(-c2ccc(-c3cc(=O)oc4cc(OC)c(OC)c(OC)c34)cc2)cc1	none (no result: A1 inh)
CC(C)(C)C1CCC(=NNc2nc3ccccc3[nH]2)CC1 (centres undefined)	none
CC(Oc1ccc(Br)cc1)C(=O)NNC(=O)CCN1CCN(c2ccccc2)CC1 (centres undefined)	none

Screens: PubChem, several laboratories
